Screening results deposited in PubChem BioAssay by several laboratories.
RecA splice inh = inhibitors of M. tuberculosis RecA intein splicing | P9WHJ3 | cell-free RecA intein splicing, fluorescence | inhibition, % (no concentration beside the values) | hit rate 0.75% among 290,000; in the data active = inhibition above about 30%; inconclusive = no clear call, values can overlap the other calls
UGM FP inh = Mtb UDP-galactopyranose mutase inhibition | AID 504406 | hit rate 0.06% among 320,000 | inhibition, % at 10 µM | P9WIQ1 | purified UGM, fluorescence polarization probe displacement; in the data active = inhibition above about 10%, passing the limit was not always enough; inconclusive = no clear call, values can overlap the other calls
Target sequence (P9WIQ1 whole entry, looked up): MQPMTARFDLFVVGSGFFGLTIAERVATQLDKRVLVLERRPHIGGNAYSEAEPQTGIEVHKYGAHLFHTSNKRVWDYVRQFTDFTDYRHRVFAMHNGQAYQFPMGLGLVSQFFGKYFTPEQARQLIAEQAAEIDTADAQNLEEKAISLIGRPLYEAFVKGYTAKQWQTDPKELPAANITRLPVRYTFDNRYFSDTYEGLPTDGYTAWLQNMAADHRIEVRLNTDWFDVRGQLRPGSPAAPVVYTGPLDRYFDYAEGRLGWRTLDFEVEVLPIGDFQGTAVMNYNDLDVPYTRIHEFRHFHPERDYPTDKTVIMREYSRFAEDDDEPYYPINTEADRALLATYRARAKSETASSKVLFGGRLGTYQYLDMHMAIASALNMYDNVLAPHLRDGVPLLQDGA
Rv3671c protease = inhibitors of M. tuberculosis serine protease Rv3671c; hit rate 0.048% among 320,000; P9WHR9; inhibition, % at 5.96 µM; AID 2606; in the data active = inhibition above about 38%;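 note: extracellular domain of Rv3671c used as enzyme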
Mtb bLac sens = beta-lactam sensitization of Mtb H37Rv | M. tuberculosis H37Rv growth with meropenem, percent inhibition | inhibition, % at 25 µM | hit rate 0.27% among 330,000 | AID 434955;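 note: growth measured after seven days incubation then overnight dye step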
Mtb hypoxia rep = Mtb hypoxia fluorescent reporter inhibition; M. tuberculosis hypoxia-regulated fluorescent reporter, fluorescence; fluorescence inhibition, % (test concentration not listed); hit rate 0.1% among 300,000; AID 1159583; in the data active = fluorescence inhibition mostly above about 23%, no sharp cut-off; inactive = mostly below about 17%
GFP chromophore = counter-screen GFP chromophore formation inhibition | shares compounds with RecA splice inh | cell-free GFP chromophore formation, fluorescence | EC50, µM | hit rate 83% among 2,100
Each line names hits and unclear results; the compound was inactive in the other large screens (follow-up assays come after a bar, where shown). Most compounds without a hit are left out; they make up all but 0.77% or so of the library. Unless noted, the rule behind the calls is not given here.

CC1CN(C(C)CO)C(=O)c2cc(NS(=O)(=O)c3ccc(F)cc3)ccc2OC1CN(C)C(=O)NC1CCCCC1 (configuration not stated)	none (no result: RecA splice inh, UGM FP inh, Rv3671c protease, Mtb bLac sens)
O=c1[nH]c(CCl)nc2cc(-c3ccc(F)cc3)sc12	RecA splice inh 36 (no result: Mtb hypoxia rep) | GFP chromophore 31
N#CC1(NC(=O)COC(=O)c2cc(O)c3ccccc3c2O)CCCCC1	RecA splice inh 81 | GFP chromophore 4.8
CC(NC(=O)c1nc[nH]c1C(=O)NC1CCN(C(=O)OC(C)(C)C)CC1)c1ccccc1 (configuration not stated)	none (no result: RecA splice inh, UGM FP inh, Rv3671c protease, Mtb bLac sens)
CN(NC(=O)c1cccc(Cl)c1)c1nc(-c2ccccc2)nnc1C(F)(F)F	none (no result: Mtb hypoxia rep)
Cc1cc(=O)cc(C)n1-c1ccc(O)cc1	none
Cc1[nH][nH]c(=O)c1[C@@H](c1ccccc1[N+](=O)[O-])C(C#N)C#N	RecA splice inh 62
O=C(NCC1CCCO1)c1cccc2c1C(=O)c1ccc(N3CCC(Cc4ccccc4)CC3)cc1S2(=O)=O (configuration not stated)	UGM FP inh 19 (no result: RecA splice inh, Mtb hypoxia rep)
O=C(CCl)Nc1cccc(Oc2ccccc2)c1	RecA splice inh 65 | GFP chromophore 35
CCCCc1ccc(NC(=O)COCC)cc1	none (no result: Mtb hypoxia rep)
COC(=O)C(C(=O)OC)C(CC(=O)c1ccc(C)cc1)c1cc(OC)c(OC)c(OC)c1 (configuration not stated)	none
CC1CCC(C)(NS(=O)(=O)OCC(Cl)(Cl)Cl)CC1 (configuration not stated)	none
COc1ccc(C(CC(=O)c2ccc(C)cc2)C(C#N)C#N)cc1OC (configuration not stated)	RecA splice inh 54 | GFP chromophore 30
COc1ccc(NC(=O)/C(Cl)=C(/Cl)S(=O)Cc2ccccc2)cn1 (configuration not stated)	RecA splice inh 78 (no result: Mtb hypoxia rep) | GFP chromophore 6.6
CCCCn1c(NC(=O)c2ccc(Br)o2)c(S(=O)(=O)c2ccccc2)c2nc3ccccc3nc21	RecA splice inh 90.1 | GFP chromophore inconclusive
COc1cccc(CN2CCN(Cc3ccc(C#CC(C)(C)O)s3)CC2CCO)c1 (configuration not stated)	RecA splice inh 77 | GFP chromophore inactive
CCOc1ccc(-c2nc(-c3ccccc3)no2)cc1OCC	none
Nc1cc2nn(-c3ccccc3)nc2cc1Cl	RecA splice inh 62.9 (no result: UGM FP inh, Rv3671c protease, Mtb bLac sens) | GFP chromophore 36.7
Cn1cnc([N+](=O)[O-])c1S(=O)(=O)c1ccc(Cl)cc1	RecA splice inh 61 (no result: UGM FP inh, Rv3671c protease, Mtb bLac sens) | GFP chromophore 39
CCOC(=O)c1ccc(-n2[nH]c(-c3ccccc3)cc2=O)cc1	RecA splice inh 66.7 | GFP chromophore 3.34
COc1ccc(-c2cc(C(F)(F)F)nc(S(C)(=O)=O)n2)cc1	RecA splice inh 72 | GFP chromophore 14
Oc1ccc(NC(=S)N=Nc2c(O)[nH]c3ccc(Br)cc23)cc1	RecA splice inh 67 (no result: UGM FP inh, Rv3671c protease, Mtb bLac sens) | GFP chromophore inactive
O=C(C1=CC(c2ccc3c(c2)OCO3)CC(OCc2ccc(CO)cc2)O1)N1CCN(Cc2ccc3c(c2)OCO3)CC1 (configuration not stated)	none (no result: RecA splice inh, UGM FP inh, Rv3671c protease, Mtb bLac sens)
CCN1C(=NCCc2ccc(Br)cc2)NC(c2ccccc2)C(C(=O)OC)C1C (configuration not stated)	none (no result: RecA splice inh, UGM FP inh, Rv3671c protease, Mtb bLac sens)
COc1ccc(C2C(C#N)=C(N)Oc3n[nH]c(C)c32)cc1Cn1cc([N+](=O)[O-])cn1 (configuration not stated)	RecA splice inh 76 (no result: Mtb hypoxia rep) | GFP chromophore 12
N#Cc1c(N2CCCC2)nc(N)c2c(N)nc(N3CCCC3)cc12	RecA splice inh 58 | GFP chromophore 0.24
CC(=O)n1cc(C2C=C(C(=O)N3CCOCC3)OC(OCc3ccc(CO)cc3)C2)c2ccccc21 (configuration not stated)	none (no result: RecA splice inh, UGM FP inh, Rv3671c protease, Mtb bLac sens)
CC(C)(C)N1C(=O)C2C(c3ccc(Br)cc3)N3C(=O)N(c4cccc(Cl)c4)C(=O)[C@@]3(C)C2C1=O (some centres not stated)	none (no result: RecA splice inh, UGM FP inh, Rv3671c protease, Mtb bLac sens)
Cc1[nH]n(-c2ccccc2)c(=O)c1C(c1ccc(C(=O)O)cc1)c1c(C)[nH]n(-c2ccccc2)c1=O	RecA splice inh 96 | GFP chromophore 1.2
CC(C)N(c1ccccc1)c1ccc(NC(=O)CCl)cc1	RecA splice inh 51 | GFP chromophore 8.7
Cn1ccnc1C(O)c1ccccc1 (configuration not stated)	none
CCCCCCn1c(N2CCC(C(N)=O)CC2)nc2c1c(=O)[nH]c(=O)n2C	none (no result: Mtb hypoxia rep)
CC(C)Nc1nc(Cl)nc(N(C#N)CN2C(=O)c3ccccc3S2(=O)=O)n1	none
COc1ccc(SCC(Cc2ccccc2)N2CCC(C(C)(C)C)CCC2=O)cc1 (configuration not stated)	none (no result: RecA splice inh, UGM FP inh, Rv3671c protease, Mtb bLac sens)
Cc1nn(-c2ccccc2)c2c1C(c1ccco1)C(C#N)=C(N)O2 (configuration not stated)	RecA splice inh 68.1 | GFP chromophore 17.8
Cc1ccc(SCc2cc(=O)n3[nH]c(C)nc3n2)cc1	none (no result: Mtb hypoxia rep)
Cc1ccc(N(C(=O)CCl)C(C(=O)NC2CCCCC2)c2cccnc2)cc1C (configuration not stated)	RecA splice inh 72 | GFP chromophore 2.6
O=C(Nc1cccc(F)c1)N1CCC(c2ccccc2)CC1	RecA splice inh 38 | GFP chromophore inactive
COC(=O)CCS(=O)(=O)c1nc(-c2ccccc2)cc(C(F)(F)F)n1	RecA splice inh 67 | GFP chromophore 11
COc1ccc(CS(=O)(=O)/C(Cl)=C(/Cl)C(=O)Nc2ccc(OC)nc2)cc1	RecA splice inh 78 (no result: Mtb hypoxia rep) | GFP chromophore 9.7
CC(C)CC1NC(=O)C(C(C)C)NC(=O)c2cc([N+](=O)[O-])cc(I)c2NCCC(C(N)=O)NC1=O (configuration not stated)	none (no result: RecA splice inh, UGM FP inh, Rv3671c protease, Mtb bLac sens)
N#C/C(=C\c1ccccc1[N+](=O)[O-])C(=O)NCc1ccccc1	none
CC1=NN(c2ccc(C)c(C)c2)C(=O)C1C(c1cccc(O)c1)C1C(=O)N(c2ccc(C)c(C)c2)N=C1C (configuration not stated)	RecA splice inh 95.3 | GFP chromophore 0.905
C=CCn1c(-c2cccnc2Cl)nc2ccccc21	RecA splice inh 85 | GFP chromophore inactive
COC(CNC(=O)c1cc(Sc2nnc(C)s2)nc2ccccc12)OC	none
O=C(CC1CC=CCC(NC(=O)OCC2c3ccccc3-c3ccccc32)C(=O)OCC(Cc2ccccc2)NC1=O)NCCO (configuration not stated)	none (no result: RecA splice inh, UGM FP inh, Rv3671c protease, Mtb bLac sens)
Cc1ccc(SC(=O)c2c(C)noc2-c2cc(C)on2)cc1	RecA splice inh 61 (no result: Mtb hypoxia rep) | GFP chromophore 26
COc1cc(/C=C2\CCCc3c2nc2ccccc2c3C(=O)O)cc(OC)c1O	none
CCc1ccc(C2C(C#N)=C(N)C(C#N)(C#N)C3=CCC(C(C)(C)C)CC32)cc1 (configuration not stated)	RecA splice inh 30.4 | GFP chromophore 15.2
Cc1ccc(C(=O)NCC#N)cc1	none
O=C(NC1CCC(=O)N(CCSc2ccc(Br)cc2)CC1)OCc1ccccc1 (configuration not stated)	none (no result: RecA splice inh, UGM FP inh, Rv3671c protease, Mtb bLac sens)
Cc1[nH]nc2c1C1(CCN(C(=O)OCc3ccccc3)CC1)C(C#N)=C(N)O2	RecA splice inh 80.2 (no result: Mtb hypoxia rep) | GFP chromophore 29.8
CCCCNC(=O)CSc1nc2ccccc2c(=O)n1Cc1ccc2c(c1)OCO2	none
CCOC1OC(C(=O)N2CCN(C)CC2)=CC(C)C1CCCO (configuration not stated)	none (no result: RecA splice inh, UGM FP inh, Rv3671c protease, Mtb bLac sens)
